Test results as given in PubChem BioAssay (Tox21).
Inconclusive results are not listed. Unmarked numbers belong to inactive results. The source made the active and inactive calls. Calls come from the whole dose curve.

System: not listed separately
Assay: qHTS assay to identify small molecule agonists of the AP-1 signaling pathway (AID 1159526)
Conditions: ME-180 (cervical carcinoma) AP-1-bla reporter, beta-lactamase FRET ratio, 5 h; series mostly up to 76.8 µM; activation: at the top concentration
% is set by controls: 0 for no effect and ±100 for the full control effect.

Row | Structure (SMILES) | activation
1 | CCC(=O)O[C@]1(C(=O)CCl)[C@@H](C)C[C@H]2[C@@H]3CCC4=CC(=O)C=C[C@]4(C)[C@@]3(F)[C@@H](O)C[C@@]21C | -1.15% [at 35.3 µM]
2 | CCC(C)O (stereo not given) | -0.758%
3 | Cc1cc(C(=O)O)ccc1[N+](=O)[O-] | -1.2%
4 | COC(C)(C)CCO | -4.88%
5 | CCCCC(=O)OCC(=O)[C@H]1[C@H](C)C[C@H]2[C@@H]3C[C@H](F)C4=CC(=O)C=C[C@]4(C)[C@@]3(F)[C@@H](O)C[C@@]21C | 7.94% [at 35.3 µM]
6 | CCCCCCCCCOS(=O)(=O)O | 3.92%
7 | N=c1ccn2c(n1)O[C@H]1[C@H](O)[C@@H](CO)O[C@H]12 | -2.95%
8 | CC1=CC=C(C(C)C)CC1 | 3.89%
9 | O=C(O)c1ccc(S(=O)(=O)O)cc1C(=O)O | -9%
10 | c1cc(CCCc2ccncc2)ccn1 | -15.3%
11 | Cc1ccc(C(C)OC(=O)C2(C)CCC(C(=O)O)C2(C)C)cc1 (stereo not given) | -3.17% [at 35.3 µM]
12 | CCOc1ccc(O)cc1 | -2.48%
13 | Nc1cccc([N+](=O)[O-])c1 | 0.331%
14 | C[N+](C)(C)CCOC(=O)CCC(=O)OCC[N+](C)(C)C | -3.87% [at 35.3 µM]
15 | CC1(c2ccccc2)OC(C(=O)O)=CC1=O (stereo not given) | 13.7% [at 35.3 µM]
16 | CCCCC(CC)COC(=O)CCCCCCCCC(=O)OCC(CC)CCCC (stereo not given) | 0.18%
17 | CCOC(=O)COC(=O)c1cc(Oc2ccc(C(F)(F)F)cc2Cl)ccc1[N+](=O)[O-] | -5.61%
18 | CC(CSC(=O)c1ccccc1)C(=O)N1C[C@@H](Sc2ccccc2)C[C@H]1C(=O)O (stereo not given in full) | 17.2% [at 15.8 µM]
19 | CCCCO | -1.67%
20 | CCCn1cnc2c1c(=O)n(CCCCC(C)=O)c(=O)n2C | 1.3% [at 35.3 µM]
21 | ClCCOCCOCCCl | -7.77%
22 | CC1=CC[C@H](C(C)C)C=C1 | -1.35%
23 | OC[C@H]1O[C@@H](OCCc2ccc(O)cc2)[C@H](O)[C@@H](O)[C@@H]1O | -4.6% [at 35.3 µM]
24 | C/C=C/C=C/CO | -2.45%
25 | CCCCCCCN | 0.13%
26 | CCOC(=O)C(F)(F)F | -4.04%
27 | CN1Cc2cc(C(=O)N3CCC(C4CCNCC4)CC3)ccc2NC(CC(=O)O)C1=O (stereo not given) | -2.52% [at 35.3 µM]
28 | O=C1OC(CN2CCOCC2)CN1/N=C/c1ccc([N+](=O)[O-])o1 (stereo not given) | 8.88% [at 35.3 µM]
29 | CCOC(=O)C(=O)CCc1ccccc1 | -3.16% [at 35.3 µM]
30 | O=C(Cl)c1cc(C(=O)Cl)cc(C(=O)Cl)c1 | 16.8%

Molecular target: Retinoic acid receptor RXR-alpha (Homo sapiens) (UniProt P19793)
Assay: qHTS assay to identify small molecule agonists of the RXR signaling pathway (AID 1159527); note: nearly all actives have a fitted effect of over 35% in size; note: potency is the fitted concentration of half-maximal effect
Conditions: HEK293T RXRa-UAS-bla, beta-lactamase ratio, 16 h; series mostly up to 76.8 µM; activation: at the top concentration
Procedure, shortened: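 Agonist-mode beta-lactamase reporter assay: HEK 293T RXR-alpha-UAS-bla cells treated 16 hr at 37 C with compounds, 9-cis retinoic acid as positive control. LiveBLAzer FRET substrate, 405 nm excitation, 460/530 nm emission.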

Sequence of Retinoic acid receptor RXR-alpha (Homo sapiens) (P19793 whole entry, looked up): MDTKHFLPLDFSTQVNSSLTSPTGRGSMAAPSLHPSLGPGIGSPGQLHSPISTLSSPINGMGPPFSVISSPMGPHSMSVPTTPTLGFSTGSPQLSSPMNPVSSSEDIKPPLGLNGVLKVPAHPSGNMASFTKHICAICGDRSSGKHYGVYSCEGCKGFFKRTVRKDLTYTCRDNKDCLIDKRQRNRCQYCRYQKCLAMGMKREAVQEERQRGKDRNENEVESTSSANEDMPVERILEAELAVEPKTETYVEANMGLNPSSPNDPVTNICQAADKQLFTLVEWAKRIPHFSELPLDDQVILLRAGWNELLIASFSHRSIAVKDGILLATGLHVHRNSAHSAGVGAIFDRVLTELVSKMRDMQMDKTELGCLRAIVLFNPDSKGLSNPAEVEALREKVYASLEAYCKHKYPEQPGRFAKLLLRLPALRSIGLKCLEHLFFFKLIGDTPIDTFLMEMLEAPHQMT

Row | Structure (SMILES) | activation | Potency
31 | CCC(=O)O[C@]1(C(=O)CCl)[C@@H](C)C[C@H]2[C@@H]3CCC4=CC(=O)C=C[C@]4(C)[C@@]3(F)[C@@H](O)C[C@@]21C | -0.388% [at 35.3 µM] | 
32 | CCC(C)O (stereo not given) | -0.595% | 
33 | Cc1cc(C(=O)O)ccc1[N+](=O)[O-] | 0.0326% | 
34 | COC(C)(C)CCO | -0.087% | 
35 | CCCCC(=O)OCC(=O)[C@H]1[C@H](C)C[C@H]2[C@@H]3C[C@H](F)C4=CC(=O)C=C[C@]4(C)[C@@]3(F)[C@@H](O)C[C@@]21C | -10.5% [at 35.3 µM] | 
36 | CCCCCCCCCOS(=O)(=O)O | -0.129% | 
37 | N=c1ccn2c(n1)O[C@H]1[C@H](O)[C@@H](CO)O[C@H]12 | 11.3% | 
38 | CC1=CC=C(C(C)C)CC1 | -19.6% | 
39 | O=C(O)c1ccc(S(=O)(=O)O)cc1C(=O)O | 5.5% | 
40 | c1cc(CCCc2ccncc2)ccn1 | -3.71% | 
41 | Cc1ccc(C(C)OC(=O)C2(C)CCC(C(=O)O)C2(C)C)cc1 (stereo not given) | 0.487% [at 35.3 µM] | 
42 | CCOc1ccc(O)cc1 | 14.1% | 
43 | Nc1cccc([N+](=O)[O-])c1 | -10.4% | 
44 | C[N+](C)(C)CCOC(=O)CCC(=O)OCC[N+](C)(C)C | -0.197% [at 35.3 µM] | 
45 | CC1(c2ccccc2)OC(C(=O)O)=CC1=O (stereo not given) | 6.35% [at 35.3 µM] | 
46 | CCCCC(CC)COC(=O)CCCCCCCCC(=O)OCC(CC)CCCC (stereo not given) | 4.23% | 
47 | CCOC(=O)COC(=O)c1cc(Oc2ccc(C(F)(F)F)cc2Cl)ccc1[N+](=O)[O-] |  | 24.5 µM (active)
48 | CC(CSC(=O)c1ccccc1)C(=O)N1C[C@@H](Sc2ccccc2)C[C@H]1C(=O)O (stereo not given in full) | -12.9% [at 15.8 µM] | 
49 | CCCCO | -11.9% | 
50 | CCCn1cnc2c1c(=O)n(CCCCC(C)=O)c(=O)n2C | 8.87% [at 35.3 µM] | 
51 | ClCCOCCOCCCl | 4.09% | 
52 | CC1=CC[C@H](C(C)C)C=C1 | -12.1% | 
53 | OC[C@H]1O[C@@H](OCCc2ccc(O)cc2)[C@H](O)[C@@H](O)[C@@H]1O | 8.34% [at 35.3 µM] | 
54 | C/C=C/C=C/CO | -1.84% | 
55 | CCCCCCCN | -1.49% | 
56 | CCOC(=O)C(F)(F)F | 5.77% | 
57 | CN1Cc2cc(C(=O)N3CCC(C4CCNCC4)CC3)ccc2NC(CC(=O)O)C1=O (stereo not given) | 4.8% [at 35.3 µM] | 
58 | O=C1OC(CN2CCOCC2)CN1/N=C/c1ccc([N+](=O)[O-])o1 (stereo not given) | -18.2% [at 35.3 µM] | 
59 | CCOC(=O)C(=O)CCc1ccccc1 | -0.0365% [at 35.3 µM] | 
60 | O=C(Cl)c1cc(C(=O)Cl)cc(C(=O)Cl)c1 | -10.8% | 
